Experimental findings from PubChem BioAssay (NCI) are described below.

Each structure is given as a SMILES string. This is part of a sample that, as a whole, favours compounds with a hit. Of some 83,000 tested, about 20% had one in any assay.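 Percent growth is the endpoint: 0 to 100 indicates growth inhibition (40 means 60% inhibition), 0 means no net growth, and negative values indicate cell death.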 Values without a mark were called inactive. Active and inactive are the calls of the source. The calls were made as follows: active = growth percent below 10; inactive = the rest.

The experiment relates to HL-60(TB) leukemia. The experiment is described as follows: NCI-60 one-dose screen, 48 h (100 = growth as untreated, 0 = no growth, -100 = all killed). As to conditions: 10 µM unless noted.
As to `CN(CCO)c1oc(-c2ccccc2)nc1[P+](c1ccccc1)(c1ccccc1)c1ccccc1`, the growth is -33.1% (active).
As to `Nc1nc(-c2ccccc2)cc(-c2cc3ccccc3nc2Cl)n1`, the growth is 51.6%.
As to `CCOC(=O)/C=C/c1cccc2c1C(=O)NC(C)(c1cc3cc(Br)ccc3oc1=O)N2` (stereo not given), the growth was 27.3%.
As for `Cc1ccc(/C(N)=N/c2sc(-c3ccccc3)nc2-c2ccccc2)cc1`, the growth is 87%.
For `C=CC(=O)N1CCN(c2ccc3nc4c(nc3c2C(F)(F)F)C(=O)c2ncccc2C4=O)CC1`, the growth was -24.7% (active).
Regarding `O=C(O)Cn1c(O)c(/C=C2/C=c3cc4c(cc3=NC2=O)OCCO4)sc1=S`, the growth was 100%.
Turning to `N#Cc1c(-c2ccc(F)cc2)nc(SCc2ccccc2)nc1N1CCNCC1`, the growth is -14.7% (active).
With `COc1ccc(S(=O)(=O)Nc2ccc(-c3ccc4c(c3)NC(=O)/C4=C\c3ccc[nH]3)cc2)cc1OC`, the growth was 76.8%.
As for `COc1cc(/C=C/C(=O)c2ccc(NC(=O)CN3C(=O)NC(C)(c4ccccc4)C3=O)cc2)cc(OC)c1OC` (stereo not given), the growth was -11.5% (active).
Take `CC12CC[C@@H]3[C@]4(C)COC(c5cn[nH]c5-c5ccc(Br)cc5)O[C@@H]4CC[C@@]3(C)[C@@H]1CC(C1=CCOC1=O)O2` (stereo not given in full): the growth is 27.2%.
On to `CN(C)c1ccnc(CNCCSC2(c3ccc(C(F)(F)F)cc3)c3ccccc3C=Cc3ccccc32)c1`, for which the growth was -34.1% (active).
The figure for `CC[C@]12C=CCN3CC[C@]4(C(=C(C(=O)OC)C1)Nc1cc(OC)c([C@@H]5[C@H]6O[C@H]6[C@@]6(CC)CC(C(=O)OC)=C7Nc8cc(OC)ccc8[C@@]78CCN5[C@@H]68)cc14)[C@@H]32` is 25%; for `C=C1CC[C@@H]2[C@]3(C)COC(c4cn[nH]c4-c4ccc(C)cc4)O[C@@H]3CC[C@@]2(C)[C@@H]1C/C=C1/C(=O)OCC1O` (stereo not given in full) it is 7.26% (active); for `COc1cc(CNC(=O)[C@]23CCC(C)(C)CC2C2=CCC4[C@@]5(C)CCC(OC(C)=O)C(C)(C)C5CC[C@@]4(C)[C@]2(C)CC3)ccc1OCc1cn(-c2ccc(Cl)cc2Cl)nn1` (stereo not given in full) it is 105%.
The figure for `CC(=O)c1cccc(NC(=O)CCC(=O)NS(=O)(=O)c2ccc(C)cc2)c1` is 107%; for `COc1ccc2[nH]c(=O)cc(-n3ncc(C(=O)/C=C/c4cc(OC)c(OC)c(OC)c4)c3C)c2c1` it is -33.4% (active); for `N/C(=N\c1nc2ccccc2s1)NC(=O)Nc1ccccc1Br` it is -28.5% (active).
For the compound `C#CCNC(=O)CCC(=O)OC[C@]12CC[C@@H](C(=C)C)[C@@H]1C1CC[C@@H]3[C@@]4(C)CCCNC(C)(C)[C@@H]4CC[C@@]3(C)[C@]1(C)CC2` (stereo not given in full), the growth is -39% (active).
With `CCCCOc1ccc(Nc2nc3ccccc3nc2Nc2ccc(OCCCC)cc2)cc1`, the growth is 79.7%.
For the compound `Cn1cc(-c2nc(N)nnc2-c2c[nH]c3ccc(F)cc23)c2cc(Br)cnc21`, the growth is -34% (active).
For `Nc1nc(-c2ccccc2)cs1`, the growth was 18.9%.
Take `CCOC(=O)C1=C(N)N(c2ccc(C)cc2)C2=C(C(=O)CC(C)(C)C2)C1c1ccccc1OC` (stereo not given): the growth was 98.9%.
For `NC1=NC(c2ccccc2Cl)N=C(Nc2nn[nH]n2)N1` (stereo not given), the growth is 110%.
In the case of `COc1ccc2ncc(C#Cc3cncc(C(=O)Nc4ccc(CN5CCN(C)CC5)c(C(F)(F)F)c4)c3)n2n1`, the growth is -60.2% (active).
`O=C(CN1CCN(c2ncnc3c2cnn3-c2ccccc2)CC1)Nc1nncs1`: the growth is -45.5% (active).
`COc1cc2c(c(OC)c1OC)C(=O)CC(c1cccc(NC(=O)c3cc(N)ccc3Cl)c1)O2` (stereo not given): the growth is 52.2%.
As to `Cc1oc(-c2ccccc2)nc1CN[C@@H]1C[C@@H]2C[C@H]([C@H]1C)C2(C)C`, the growth was -23.7% (active).
On to `COc1cc(/C=C/C(=O)c2cnn(-c3cc(=O)[nH]c4ccccc34)c2C)cc(OC)c1OC`, for which the growth was 0.36% (active).
On to `O=c1[nH]c(=O)c2c(-c3cc4ccccc4oc3=O)ccnc2[nH]1`, for which the growth is 106%.
The figure for `N#CC1=C(c2cccs2)Nc2c(c(-c3ccccc3)nn2-c2ccccc2)C12C(=O)Nc1ccccc12` (stereo not given) is 0.7% (active); for `Cc1ccccc1[C@H]1C(C(=O)c2ccc(Cl)cc2)C2(N[C@@H]1c1ccccc1)C(=O)Nc1ccc(Cl)cc12` (stereo not given in full) it is -32.2% (active).
Consider `C=C1CC[C@@H]2[C@]3(C)COC(c4cn[nH]c4-c4cccc(Cl)c4)O[C@@H]3CC[C@@]2(C)[C@@H]1C/C=C1/C(=O)OCC1O` (stereo not given in full), for which the growth was -15.1% (active).
Regarding `CC1(C)CC[C@]2(C(=O)O)CC[C@]3(C)C(=CCC4[C@@]5(C)C[C@@H](O)[C@@H]6OC(c7ccc(F)cc7)OC[C@@]6(C)C5CC[C@]43C)C2C1` (stereo not given in full), the growth was 3.11% (active).
As to `C=Cn1cc(C(=O)O)c(=O)c2cc(F)c(N3CCN(c4nccc(-c5nccs5)n4)CC3)cc21`, the growth was -24.7% (active).
The figure for `CN1C(=O)N(C)C2SC(N/N=C/c3ccccc3)=NC21` (stereo not given) is 8.73% (active).
As to `COc1cc(C2CC(c3ccc(Oc4ccc(Cl)cc4)cc3)=NN2c2nc(-c3ccc(Cl)cc3)c(C#N)c(N3CCOCC3)n2)cc(OC)c1OC` (stereo not given), the growth was 102%.
For `COc1cccc2nc(Nc3cccc(NC(=O)c4ccc(CN5CCCN(C)CC5)c(C(F)(F)F)c4)c3)ccc12`, the growth is -54.3% (active).
The figure for `O=C(N/N=C/c1c[nH]c2ccccc12)Nc1ccc(F)c(Cl)c1` is 15.9%; for `CC1(c2ccccc2)NC(=O)N(CC(=O)Nc2ccc(C(=O)/C=C/c3ccc(Br)cc3)cc2)C1=O` (stereo not given) it is 20.8%.
Turning to `Nc1nc(C(F)(F)F)cs1`, the growth was 102%.
